In the library only some 4.1% were active in any assay of this set; here they are far more common.
MEKK2wt PB1 HTS: raises or lowers MEK5 binding to wildtype human MEKK2 PB1 domain; binding response (% of control), % at 10 µM; bead flow cytometry, Alexa488-MEK5 binding to MEKK2 WT; actives lie on both sides; 290,000 compounds, 1.1% hits; in the data active = binding response below about 67% or above about 130%
CHT block: inhibitors of human choline transporter CHT. Q9GZV3. B-score at 10 µM. CHT-expressing cells, membrane potential dye, choline response; active compounds read low. 310,000 compounds, 0.86% hits;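 active = B-score over 3 SD under the library average, and starting fluorescence ratio not unusually high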;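 note: choline stimulus applied at its EC90 after an EC20 pre-addition; B-score computed on integrated fluorescence ratio after choline addition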
Target sequence (Q9GZV3 whole entry, looked up): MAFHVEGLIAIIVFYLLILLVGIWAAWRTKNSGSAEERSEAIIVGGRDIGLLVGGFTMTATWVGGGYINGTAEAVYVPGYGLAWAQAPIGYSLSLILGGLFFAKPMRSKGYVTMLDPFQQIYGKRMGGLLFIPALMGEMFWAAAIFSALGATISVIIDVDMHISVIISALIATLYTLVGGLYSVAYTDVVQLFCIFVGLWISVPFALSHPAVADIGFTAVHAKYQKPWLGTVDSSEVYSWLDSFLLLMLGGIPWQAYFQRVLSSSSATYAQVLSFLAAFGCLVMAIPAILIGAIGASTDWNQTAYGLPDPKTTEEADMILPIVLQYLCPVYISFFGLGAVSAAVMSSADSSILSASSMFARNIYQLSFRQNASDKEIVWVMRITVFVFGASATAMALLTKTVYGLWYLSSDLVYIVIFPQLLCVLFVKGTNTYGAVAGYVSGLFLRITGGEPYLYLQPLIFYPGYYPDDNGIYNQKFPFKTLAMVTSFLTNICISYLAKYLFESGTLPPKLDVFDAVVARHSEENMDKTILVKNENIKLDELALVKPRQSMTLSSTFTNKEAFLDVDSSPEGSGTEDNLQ
MEKK3 PB1 HTS: modulators (inhibitors or enhancers) of MEK5 binding to human MEKK3 PB1 domain; bead-based flow cytometry, Alexa488-MEK5 binding to MEKK3; actives lie on both sides; 0 = blocked by unlabeled MEK5, 100 = vehicle; Q99759; 290,000 compounds, 1.4% hits; AID 1529; binding response (% of control), % at 10 µM;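 active = binding response more than 3 SD above or below the average of its plate-row segment, actives on both sides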;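 note: Alexa488 bead fluorescence after subtracting the streptavidin-only scavenger bead signal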
MEKK2mut PB1 HTS: signal of MEK5 binding to mutant human MEKK2 PB1 domain | percent response, % at 10 µM | bead flow cytometry, Alexa488-MEK5 binding to MEKK2 mutant | 290,000 compounds, 0.35% hits; in the data active = percent response above about 24%, passing the limit was not always enough
Mot1-301 SUMO: inhibitors of SUMOylation pathway: yeast Mot1-301 growth rescue. S. cerevisiae Mot1-301 growth rescue, ATP luminescence, 38.5C; percent above DMSO median, 100 means doubled. growth rescue, % at 18.8 µM. 320,000 compounds, 1% hits;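 active = every valid replicate shows activation above 250% relative to neutral control wells; inactive = the rest, any valid replicate at or below 250%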;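 note: OY570 slx delta 5 strain wells were the positive control but not used for scaling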
CHT PAM: human CHT allosteric activation | Q9GZV3 | CHT-expressing cells, membrane potential dye, choline EC20; active compounds read high; LV-AA mutant CHT in HEK293 cells | B-score at 10 µM | 310,000 compounds, 0.49% hits;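 active = initial fluorescence not abnormally high and integrated response B-score, plate-corrected, over 3 SD above library mean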
MEKK2wt confirm: raises or lowers MEK5 binding to wildtype human MEKK2, retest. shares compounds with MEKK3 PB1 HTS. bead flow cytometry, Alexa488-MEK5 binding to MEKK2 WT; actives lie on both sides. binding response (% of control), % at 10 µM. 5,900 compounds, 2.4% hits. AID 1892; in the data active = binding response below about 16% or above about 210%; inactive = in between
MEKK2mut-MEK5: signal of MEK5 binding to mutant human MEKK2, retest | shares compounds with MEKK3 PB1 HTS | bead flow cytometry, Alexa488-MEK5 binding to MEKK2 mutant | percent response, % at 10 µM | 5,900 compounds, 2% hits | AID 1893; in the data active = percent response mostly above about 71%, no sharp cut-off; inactive = mostly below about 38%;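 note: higher means compound restores mutant binding toward wildtype level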
MEKK3-MEK5 inh: confirmation of inhibitors of MEK5 binding to human MEKK3. binding response (% of control), % at 10 µM. AID 1894. 5,900 compounds, 1.8% hits. shares compounds with MEKK3 PB1 HTS. bead flow cytometry, Alexa488-MEK5 binding to MEKK3; active compounds read low;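 active = binding response below 72% of control, or above a set upper limit, though filed actives all read lower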;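 note: 100% = DMSO only wells and 0% = binding blocked by excess unlabeled MEK5; lower values mean stronger disruption of MEK5 binding to MEKK3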
Starred values were filed as active, the others as inactive; i = inactive; x = no result given; [ ] = another dose, or the depositor's remark.

SMILES | MEKK2wt PB1 HTS | CHT block | MEKK3 PB1 HTS | MEKK2mut PB1 HTS | Mot1-301 SUMO | CHT PAM | MEKK2wt confirm | MEKK2mut-MEK5 | MEKK3-MEK5 inh
O=C(CCN1CCN(c2ccccc2F)CC1)c1ccc(Br)cc1 | 101 | i | 98 | -3 | 6 | i | x | x | x
CCn1c(O)c(/C=C/C=C/C=Nc2ccccc2)sc1=S | 59*[inhibitor] | i | 87 | -1 | -4 | i | 84 | -7 | 93
CC(=O)Nc1cccc(NC(=O)Cc2cccs2)c1 | 100 | i | 97 | 10 | 7 | i | x | x | x
CCOC(=O)C1CCN(C(=O)C(=O)c2cn(CC(=O)N3CCCCCC3)c3ccccc23)CC1 | 74 | i | 93 | -10 | 3 | i | x | x | x
COc1ccc(/C=C2\Sc3ccc(C(=O)N4CCN(Cc5ccccc5)CC4)cc3N(C)C2=O)cc1OC | 109 | i | 104 | 3 | -17 | i | x | x | x
N#C/C(=C/c1ccc(F)cc1)C(N)=S | 97 | i | 107 | -5 | -16 | i | x | x | x
CN(C)CCN1CCc2ccccc21 | 144* | i | 100 | 11 | -16 | i | 152 | 38 | 97
CCOC(=O)C1CCCN(c2nc3ccccc3nc2NS(=O)(=O)c2ccc(C)cc2)C1 (stereo not drawn) | x | x | x | x | -2 | x | x | x | x
O=C(CN1CCCCC1)Nc1ccccc1 | 99 | i | 104 | 0 | 16 | i | x | x | x
NNC(=O)Cn1nc(-c2ccccc2)c2ccccc2c1=O | 3.0*[inhibitor] | i | 2.0*[inhibitor] | -51 | 114 | i | 105 | 4 | 105
CS(=O)(=O)c1ccc2nc(NC(=O)c3ccc(NS(=O)(=O)c4ccc(F)c(F)c4)cc3)sc2c1 | 103 | i | 112 | 1 | 15 | i | x | x | x
CC1(C)Cc2c(cnn2-c2cccc(F)c2)C(NC(=O)CN2CCCC2=O)C1 (stereo not drawn) | 94 | i | 101 | -1 | 0 | i | x | x | x
O=C(CSc1nc2ccccc2[nH]1)Nc1nc(-c2ccc(Br)cc2)cs1 | 116 | i | 173* | 1 | -3 | i | 99 | -8 | 103
CN(C)CCN(C(=O)c1ccc2c(c1)CCCC2)c1nc2cc3c(cc2s1)OCCO3 | 118 | i | 102 | 4 | -12 | i | x | x | x
CCCn1c(C)cc(C(=O)COC(=O)c2ccc[nH]c2=O)c1C | 106 | i | 130* | 0 | 248 | i | 97 | -2 | 102
Cc1c(C(=O)NC(C(C)C)C(C)C)cccc1[N+](=O)[O-] | 89 | i | 97 | -2 | -7 | i | x | x | x
COCCCNC(=O)CN(c1cc(Cl)ccc1OC)S(=O)(=O)c1ccc(C)c([N+](=O)[O-])c1 | 98 | i | 97 | -2 | 45 | i | x | x | x
COc1ccc(C(=O)N2CCc3ccccc32)cc1 | 100 | i | 122* | 5 | 16 | i | 99 | -6 | 98
CCc1cccc2cc3c(N)c(C(=O)Nc4ccc(S(=O)(=O)N5CCCC5)cc4)sc3nc12 | 67 | i | 154* | 4 | -22 | i | 87 | -13 | 99
CN1CCN(C2=Nc3cc(F)ccc3Cc3ccccc32)CC1 | 109 | i | 102 | 3 | 6 | i | x | x | x
Cc1cc(N2CCCC2)nc2c(C)cccc12 | 109 | i | 106 | 9 | -18 | i | x | x | x
CC1CCN(c2c(NCC3CCC(C(=O)N4CCCC(C)C4)CC3)c(=O)c2=O)CC1 (stereo not drawn) | 100 | i | 99 | 9 | -9 | i | x | x | x
COc1cc2ccccc2cc1C(=O)N(CCN(C)C)c1nc2c(C)cccc2s1 | 129 | i | 103 | 18 | -10 | i | x | x | x
Cc1ccc(OCC(=O)O/N=C(\N)Cc2ccc(Cl)cc2)cc1 | 98 | i | 97 | 0 | -14 | i | x | x | x
COc1ccc(-c2ccc(SCC(=O)N3c4ccccc4CC3C)nn2)cc1OC (stereo not drawn) | 117 | i | 122* | 9 | -1 | i | 107 | 2 | 100
SMILES | MEKK2wt PB1 HTS | CHT block | MEKK3 PB1 HTS | MEKK2mut PB1 HTS | Mot1-301 SUMO | CHT PAM | MEKK2wt confirm | MEKK2mut-MEK5 | MEKK3-MEK5 inh
CC12CCC(=O)N1C(C(=O)Nc1nc(-c3ccccc3Cl)cs1)CS2 (stereo not drawn) | x | i | x | x | -12 | i | x | x | x
COc1ccccc1CNC(=O)c1cn(C)c2ccc(S(=O)(=O)N3CCCC3)cc2c1=O | 92 | i | 100 | -8 | 16 | i | x | x | x
CN1CCN(c2ccccc2NC(=O)c2cc3c(s2)-c2ccccc2OC3)CC1 | 146* | i | 101 | 21 | 35 | i | 172 | 37 | 107
CCOc1ccc(CNC(=O)CCSCc2ccccc2F)cc1OC | 104 | i | 104 | 2 | 10 | i | x | x | x
CC(NCCC(c1ccccc1)c1ccccc1)c1ccccc1 (stereo not drawn) | 145* | i | 99 | 12 | -24 | i | 130 | 13 | 104
CCCCNC(=S)N(CCN(CC)CC)Cc1cc2cc3c(cc2[nH]c1=O)OCO3 | 120 | i | 105 | 24* | -1 | i | 106 | 1 | 102
CC(=O)Nc1ccc(OCC(O)CN2C(C)CCCC2C)cc1 (stereo not drawn) | 101 | i | 101 | -2 | -6 | i | x | x | x
Cc1cccc2c(=O)c(C(=O)NCCCN3CCOCC3)c[nH]c12 | 85 | i | 71*[inhibitor] | 8 | 12 | i | 104 | 3 | 104
CCCC(NC(=O)C(C)N1CCN(S(=O)(=O)c2ccccc2)CC1)c1ccccc1 (stereo not drawn) | x | x | x | x | 10 | x | x | x | x
O=C(COC(=O)c1ccc(Cl)cc1Cl)Nc1cccc(S(=O)(=O)NC2=NCCC2)c1 | x | x | x | x | 4 | x | x | x | x
CCOc1cc(N2CCCC2)ccc1[N+](=O)[O-] | 107 | i | 133* | 2 | -6 | i | 101 | -6 | 103
CC(C)N1CCc2c(sc(NC(=O)c3ccc(S(=O)(=O)N4CCc5ccccc54)cc3)c2C(N)=O)C1 | 196* | i | 107 | 56* | -5 | i | 164 | 27 | 99
COC(=O)c1ccncc1C(=O)Nc1ccc(OC)cc1 | 94 | i | 96 | -5 | -4 | i | x | x | x
O=C(CN1C(=O)NC2(CCCCC2)C1=O)NCc1cccs1 | 109 | i | 154* | 1 | 0 | i | 99 | -1 | 96
O=C(CSc1nc2ccccc2[nH]1)N1CCN(c2ccccc2)CC1 | 97 | i | 101 | 2 | -2 | i | x | x | x
